# Laboratory results published in PubChem BioAssay (Tox21).
# Records with an inconclusive call do not appear. Entries that show only a call come without a potency. A number with no mark means an inactive call. The source made the active and inactive calls. The call rests on the fitted dose curve; in most records, active means well fitted cell-killing curve with a large enough effect in the repeat runs; inconclusive means weak or mixed curves, or effect the other way; inactive means no such curve, though single readings can be large or run the other way.
# Assay: qHTS assay to identify small molecule antagonists of the vitamin D receptor (VDR) signaling pathway - cell viability counter screen (AID 743225); further: nearly all actives have a fitted effect of over 50% in size
# Conditions: VDR-bla HEK293T viability, CellTiter-Glo luminescence, 16 h; series mostly up to 61 µM; viability change, negative = cytotoxic: at the top concentration
# Text: U.S. Tox21 Program National Center for Advancing Translational Sciences [NCATS] NIH Chemical Genomics Center [NCGC] U.S. Environmental Protection Agency [EPA] National Institutes of Environmental Health Sciences [NIEHS] National Toxicology Program [NTP] U.S. Food and Drug Administration [FDA] Tox21 Assay Overview: The vitamin D receptor (VDR), a member of nuclear hormone receptor superfamily, plays a critical role in calcium homeostasis and bone metabolism. It is also involved in cell differentiation and growth, and thrombogenicity. To identify the compounds that inhibit VDR signaling, the VDR-UAS-bla HEK 293T cell line (Invitrogen, Carlsbad, CA, USA) containing a beta-lactamase reporter gene under the control of an upstream activator sequence (UAS) was used to screen the Tox21 10K compound library. The cytotoxicity of the Tox21 compound library against the VDR-bla cell line was tested in parallel by measuring the cell viability using CellTiter-Glo assay (Promega, Madison, WI) in the same wells.
# Tox21 Assay Protocol Summary: VDR-bla cells were dispensed at 2,000 cells/5 uL of assay medium per well into black wall/clear-bottom 1536-well plates using a Multidrop Combi (Thermo Fisher Scientific, Waltham, MA) dispenser. After the assay plates were incubated at a 37C and 5% CO2 for 4 h, 23 nL of compounds dissolved in DMSO, positive controls or DMSO only was transferred to the assay plate by a Pintool station (Kalypsys, San Diego, CA), followed by addition of 1 uL of 1-alpha, 25-Dihydroxy Vitamin D3 (3 nM, final concentration in the wells) using a Bioraptr Flying Reagent Dispenser (FRD) workstation (Beckman Coulter, Indianapolis, IN). The plates were incubated at 37C and 5% CO2 for 16 h, and then 1 uL of LiveBLAzerTM B/G FRET substrate was added using a Bioraptr FRD. The plates were incubated at room temperature for 2 h and fluorescence intensity was measured by an Envision plate reader (PerkinElmer, Shelton, CT). For cell viability readout that measures cytotoxicity, 3 ul/well of CellTiter-Glo reagent was added into the assay plates using a Bioraptr FRD. After 30 min incubation at room temperature, the luminescence intensity in the plates was measured using a ViewLux plate reader (PerkinElmer).
Compound,"viability change, negative = cytotoxic",Potency
OCC(O)CS (stereo not given),11.7%,
COc1c2ccoc2cc2oc(=O)ccc12,14.4% [at 78.8 µM],
CC/C=C(\C(=O)N[C@@H]1C(=O)N2C(C(=O)OCOC(=O)C(C)(C)C)=C(COC(N)=O)CS[C@H]12)c1csc(N)n1,,inactive
COC(=O)OC,,inactive
COc1ccc([C@@H]2CC(=O)c3c(O)cc(O[C@@H]4O[C@H](CO[C@@H]5O[C@@H](C)[C@H](O)[C@@H](O)[C@H]5O)[C@@H](O)[C@H](O)[C@H]4O)cc3O2)cc1OC,,inactive
COc1c(Cl)ccc(Cl)c1C(=O)O,,inactive
CCCCC(CC)COC(=O)c1ccc(C(=O)OCC(CC)CCCC)cc1 (stereo not given),,inactive
CC(C)c1ccc(C(C)C)cc1,,inactive
CN1Cc2c(N)cccc2C(c2ccccc2)C1 (stereo not given),,inactive
Clc1cccc(Cl)c1NC1=NCCN1,,inactive
CCCN(CCC)C(=O)SCC,,inactive
N[C@@H](Cc1cc(I)c(Oc2ccc(O)c(I)c2)c(I)c1)C(=O)O,,inactive
O=C1OC(=O)c2c(Cl)c(Cl)c(Cl)c(Cl)c21,,inactive
OCc1ccc(Cl)cc1Cl,,inactive
CCOC(=O)c1ccc(O)cc1,,inactive
CC1=CC(=O)CC(C)(C)C1,,inactive
O=C1CCCCCCCCCCC1,,inactive
Cc1ccccc1Cl,,inactive
CC(=O)OCc1ccc2c(c1)OCO2,,inactive
C=CC(C)(C)C,,inactive

Compound,"viability change, negative = cytotoxic",Potency
CS(=O)(=O)c1ccc(Cl)cc1,,inactive
Nc1cccc(C(F)(F)F)c1,,inactive
COC(=O)CCCCC(=O)OC,-25.3% [at 78.8 µM],
CC(=O)OC(C)(C)C1CC=C(C)CC1 (stereo not given),,inactive
CC(=O)C(C)C,,inactive
CCCCCNCCCCC,,inactive
CC(C)=CCC/C(C)=C/C=O,,inactive
COc1ccc(N)c(OC)c1,,inactive
OC1CCCCC1,,inactive
CC[N+](CC)(CC(=O)Nc1c(C)cccc1C)Cc1ccccc1,21.8%,
O=C(O)C1=NN(c2ccc(S(=O)(=O)O)cc2)C(=O)C1,,inactive
CC(=O)c1nccs1,,inactive
CCCCCCCCC(=O)O,,inactive
Brc1ccc(Oc2ccc(Br)cc2)cc1,,inactive
C=C(C)CC(C)(C)C,,inactive
Cc1ccc([N+](=O)[O-])cc1N,,inactive
CN=C(NC#N)NCCSCc1nc[nH]c1C,,inactive
CCn1cc(C(=O)O)c(=O)c2cc3c(cc21)OCO3,,inactive
O=c1c(O)c(-c2ccc(O)c(O)c2)oc2cc(O)cc(O)c12,,inactive
CC(O)CNCC(C)O (stereo not given),,inactive
